BAZ2B inh: inhibitors of human BAZ2B bromodomain. AID 504333. AlphaScreen BAZ2B-H3K14Ac peptide displacement. Q9UIF8. hit rate 4.4% among 360,000. Potency, µM (highest dose often 114 µM), usual class: inhibitors; note: nearly all actives have a fitted effect of over 60% in size
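Inhibition is scored as reduced AlphaScreen emission. The BAZ2B/b-H3(5-23)K14Ac complex (50 nM each) in PBS pH 7.4, 0.01% Tween-20 meets compound (up to 110 uM) for 30 min at RT before bead addition.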
HP1b chromo inh: blocks HP1-beta chromodomain binding to methylated histone tails; hit rate 0.56% among 390,000; AID 540317; Potency, µM (top dose mostly 114 µM), usual class: inhibitors; AlphaScreen HP1-beta / biotin-H3K9me3 peptide binding; note: nearly all actives have a fitted effect of over 70% in size
Target sequence (P83916 whole entry, looked up): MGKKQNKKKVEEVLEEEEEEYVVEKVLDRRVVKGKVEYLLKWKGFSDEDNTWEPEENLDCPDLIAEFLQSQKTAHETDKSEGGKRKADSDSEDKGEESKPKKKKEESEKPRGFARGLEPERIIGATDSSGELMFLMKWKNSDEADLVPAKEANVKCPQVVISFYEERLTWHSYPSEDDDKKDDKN
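HP1-beta protein (50 nM final) preincubated 30 min at room temperature with biotinylated H3(1-18)K9me3 peptide (50 nM) in PBS pH 7.4, 0.01% Tween-20, then compound added for 30 min. AlphaScreen streptavidin donor/nickel chelate acceptor beads (10 ug/mL final), 30 min dark, luminescence read.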
Sfp PPTase inh: inhibitors of Bacillus subtilis Sfp phosphopantetheinyl transferase; Biochemical Sfp PPTase activity, qHTS; hit rate 3.5% among 310,000; Potency, µM, most hits filed as inhibitors; AID 1490;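 note: the enzyme is Sfp with the accession as filed and its product quenches rhodamine fluorescence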
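Step 1, compound plus 15 nM Sfp-PPTase, 15 min, room temperature. Step 2, add rhodamine-CoA (5 uM) and BHQ-2-YbbR (12.5 uM). Step 3, read 525/598 nm fluorescence at 0 and 30 min.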
JMJD2A Tudor: blocks the human JMJD2A Tudor domain. Potency, µM (series often up to 114 µM), hits mostly inhibitors. AlphaScreen JMJD2A-Tudor / H3K4me3 peptide binding. hit rate 4.4% among 390,000. O75164; note: nearly all actives have a fitted effect of over 50% in size
G9a block: blocks human histone lysine methyltransferase G9a; G9a H3K9 monomethylation, AlphaScreen, 2 h; Potency, µM (doses to about 102 µM), hits mostly inhibitors; hit rate 8.8% among 350,000; AID 504332; Q96KQ7; note: nearly all actives have a fitted effect of over 75% in size
Target sequence (Q96KQ7 913-1193 limits assumed): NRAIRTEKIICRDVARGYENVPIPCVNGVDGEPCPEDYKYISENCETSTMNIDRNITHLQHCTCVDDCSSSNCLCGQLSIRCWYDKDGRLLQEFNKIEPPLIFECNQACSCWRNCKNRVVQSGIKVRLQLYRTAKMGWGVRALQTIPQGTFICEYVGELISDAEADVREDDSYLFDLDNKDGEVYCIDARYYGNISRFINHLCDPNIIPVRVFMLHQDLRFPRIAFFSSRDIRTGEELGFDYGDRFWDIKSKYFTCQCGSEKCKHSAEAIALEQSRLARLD
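Enzyme 20 nM + cpd, 15 min RT; add b-H3K9 pep 500 nM / SAM 20 uM; 2 h RT; anti-H3K9me1 Ab 0.5 ug/mL + SA donor / anti-rabbit acceptor beads 20 ug/mL each, 10 min; AlphaScreen read.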
Large screens that a line does not name were inactive. Sampled rows, rich in hits. Any-hit rate of the full collection: about 12%. Calls come from the whole dose curve; as a rule, active = well fitted curve in the direction sought with a large enough effect; inconclusive = small, poorly fitted or top-dose-only effect, or another doubt; inactive = no such curve, though single readings can be large; an effect the other way counts as inactive or inconclusive.

CN(Cc1ccco1)C(=O)CSc1nc(C2CC2)n(-c2ccccc2)n1	BAZ2B inh inconclusive, G9a block 32µM (no result: Sfp PPTase inh)
CN(C)S(=O)(=O)Nc1cc(Cl)cc(Cl)c1	JMJD2A Tudor 40µM
CCCCCc1nnc(NC(=O)Cc2cccs2)s1	BAZ2B inh 45µM, HP1b chromo inh 50µM, JMJD2A Tudor 28µM, G9a block 14µM
Cc1sc(NC(=O)c2ccco2)c(CN2CCN(c3ccccn3)CC2)c1C	BAZ2B inh inconclusive, HP1b chromo inh inconclusive, JMJD2A Tudor inconclusive, G9a block inconclusive
CCOc1ccc(/C=N/NC(=O)CN2CCCCC2)cc1OCC	BAZ2B inh inconclusive
Cc1ccc(N=C2CSC(=O)N2)cc1	none
O=C(/C=C/c1ccccc1)Nc1sc2c(c1C(=O)O)CCC2	G9a block 50µM
Cc1sc2nc(SCC(=O)N(C)Cc3ccccc3)n(-c3ccccc3)c(=O)c2c1C	none
O=C(O)c1cc([N+](=O)[O-])ccc1C(=O)Nc1cccc([N+](=O)[O-])c1	none
CCOC(=O)c1cc(-c2ccccc2)n(CCCC(=O)Nc2cccc(C)c2)c1C	JMJD2A Tudor inconclusive, G9a block inconclusive (no result: Sfp PPTase inh)
CC(C)(C)C1=CC=C(C(C)(C)C)C(=O)C1=O	Sfp PPTase inh 1.6µM, G9a block 2.2µM (no result: HP1b chromo inh, JMJD2A Tudor)
O=C(CSc1ccccn1)N/N=C/c1cc([N+](=O)[O-])ccc1O	BAZ2B inh 45µM, JMJD2A Tudor inconclusive
CCn1c(C)c(C)c2cc(C(=O)NCc3ccc(N(C)C)cc3)ccc21	BAZ2B inh 22.4µM, HP1b chromo inh inconclusive, JMJD2A Tudor 22.4µM, G9a block 12.6µM (no result: Sfp PPTase inh)
CCn1c(SCC(=O)NCc2cccs2)nnc1-c1cccs1	none
Cc1cccc(NC(=O)CCN2CCN(C)CC2)c1	G9a block inconclusive
Oc1c(C(c2ccccc2)N2CCc3ccccc3C2)sc2ncnn12 (configuration not stated)	HP1b chromo inh inconclusive, Sfp PPTase inh 79µM, JMJD2A Tudor 32µM, G9a block 4µM
CC(=O)c1ccc(S(=O)(=O)N2CCCC(N(C)CCc3ccccc3)C2)cc1 (configuration not stated)	BAZ2B inh inconclusive, G9a block inconclusive
Clc1ccc(/C=N/Nc2nn[nH]n2)cc1	JMJD2A Tudor inconclusive, G9a block 10µM
CN1CCN(C2=Nc3cc(F)ccc3Cc3ccccc32)CC1	none (no result: HP1b chromo inh, JMJD2A Tudor)
Cc1ccc(NC(=O)CCCc2ccccc2)nc1	none
CCN(CC(=O)Nc1ccc(NC(C)=O)cc1)C(=O)c1cccc(S(=O)(=O)N2CCc3ccccc3C2)c1	G9a block 3.2µM (no result: Sfp PPTase inh)
Cc1ccc(NC(=O)[C@@H](CC(C)C)NC(=O)[C@@H]2Cc3ccccc3CN2)cc1	G9a block inconclusive
Cc1ccc(C)c(S(=O)(=O)Nc2nc3ccc(S(N)(=O)=O)cc3s2)c1	Sfp PPTase inh inconclusive, JMJD2A Tudor 50µM, G9a block 10µM
COc1ccc(-n2c(-c3cccc(C)c3[N+](=O)[O-])n[nH]c2=S)cc1	HP1b chromo inh inconclusive, JMJD2A Tudor inconclusive, G9a block 3.16µM
O=C(O)/C=C\c1ccc(O)c(O)c1	Sfp PPTase inh 35.5µM, G9a block 2.51µM (no result: BAZ2B inh, HP1b chromo inh, JMJD2A Tudor)
CC1(C)CC(=O)C(/C=N/c2ncccc2C(=O)O)=C(O)C1	G9a block 50µM
CCOc1ccccc1NC(=O)c1cc(-c2ccncc2)nc2c(Cl)cccc12	BAZ2B inh inconclusive, Sfp PPTase inh inconclusive, G9a block inconclusive
COc1cc(C2Nc3ccccc3-c3nnc(SCc4ccc(Cl)cc4)nc3O2)ccc1OCC(=O)O (configuration not stated)	none (no result: Sfp PPTase inh)

Bioassay records from PubChem BioAssay.
